Most compounds without a hit are left out; they make up all but 3.3% or so of the library.
esBAF inh: Bmi1 luciferase reporter increase in mESCs, primary screen, esBAF inhibitor project, mouse ES cells, Bmi1 luciferase knock-in, single point. 24 h; 100% = twice the neutral-well signal. reporter increase, % at 12.5 µM. 2% of 350,000 active. AID 602393, 2012; in the data active = activation above about 40%;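 note: 0% = median of the plate's neutral control wells and 100% = double that signal; a rise in the Bmi1 reporter signal indicates esBAF inhibition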
Jurkat NFkB inh: inhibitors of induced NF-kB luciferase reporter, primary screen, TCR NF-kB activation inhibitor project, cell-based, luminescence, uHTS; 0.53% of 330,000 active; AID 435003, 2010; Jurkat, PMA/ionomycin-induced NF-kB luciferase reporter; inhibition, % at 4 µM; in the data active = inhibition above about 50%
697 NFkB inh: inhibitors of PMA/ionomycin-induced NF-kB reporter, 697 cells, primary screen, B-cell NF-kB inhibitor project, cell-based, luminescence, uHTS; 697 B-cell NF-kB luciferase reporter, 16 h; 0.33% of 330,000 active; inhibition, % at 4 µM; in the data active = inhibition above about 35%
Gli-Sufu block: Gli-Sufu pathway antagonists, primary screen, luciferase luminescence, Sufu-KO-LIGHT cells, uHTS; inhibition, % at 5 µM; 0.74% of 340,000 active; Sufu-KO-LIGHT fibroblasts, Gli luciferase reporter luminescence;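 active = inhibition above about 55%, limit read from the data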;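 note: 0% = DMSO-treated cells and 100% = wells with medium but no cells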
SMARCA2 activ: SMARCA2 (BRM) function activators, primary screen, cell-based, luminescence, high throughput | AID 652017, 2013 | 1% of 370,000 active | MG213 cells, MMTV-luciferase reporter, dexamethasone, overnight | activation, % at 9.1 µM; in the data active = activation above about 7.8%;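 note: 0% = vehicle wells and 100% = reference activator wells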
Jurkat NFkB conf: PMA/ionomycin-induced NF-kB reporter inhibitors, Jurkat retest, confirmation, T-cell NF-kB inhibitor project, cell-based, luminescence, single concentration. 27% of 2,700 active. inhibition, % at 4 µM. shares compounds with Jurkat NFkB inh. Jurkat NF-kB luciferase, 16 h. AID 435020, 2010;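 active = inhibition reaching about 45% at 4 µM in either replicate, limit read from the data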;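 note: plate controls were PMA/ionomycin stimulated DMSO wells for no effect and unstimulated DMSO wells for full effect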
697 NFkB conf: PMA/ionomycin-induced NF-kB reporter inhibitors, 697 retest, confirmation, B-cell NF-kB inhibitor project, cell-based, luminescence, single concentration | shares compounds with 697 NFkB inh | 697 B-cell NF-kB luciferase, 16 h | inhibition, % at 4 µM | 35% of 2,000 active; in the data active = inhibition mostly above about 28%, no sharp cut-off; inactive = mostly below about 22%
* hit, by the source's call; i = inactive; ? = inconclusive; nt = no result shown.

SMILES | esBAF inh | Jurkat NFkB inh | 697 NFkB inh | Gli-Sufu block | SMARCA2 activ | Jurkat NFkB conf | 697 NFkB conf
CCOC(=O)c1c(NC(=O)c2ccccc2)sc2c1CCc1ccccc1-2 | -8 | 4 | 3 | 4 | -1 | nt | nt
O=C(N/N=C/c1ccc([N+](=O)[O-])o1)c1cc(-c2ccc(-c3ccccc3)cc2)nc2ccccc12 | nt | -177 | i | -70 | 1 | -85 | i
COc1ccc2nc(NC(=O)Nc3ccccc3)sc2c1 | -29 | -223 | -335 | -91 | 0 | -128 | -317
COc1cc(C2N=C(c3ccccc3)NO2)cc(Br)c1O (stereo not given) | 11 | 2 | 2 | -5 | 4 | nt | nt
Cc1cccc(-c2cc3nc4c(c(NCc5ccco5)n3n2)CCCC4)c1 | 36 | -154 | -264 | -58 | 6 | -99 | -295
Cc1cc(C(N)=O)c2ccccc2n1 | -1 | -8 | -7 | -5 | -2 | nt | nt
COc1cccc(-c2cc3onc(-c4ccccc4)c3c(=O)n2C)c1 | -17 | -204 | -460 | -37 | 5 | -129 | -461
COc1cc(SC)ccc1C(=O)Nc1ccc2ncccc2c1 | -41 | -206 | -383 | -159 | 4 | -153 | -345
CC(=O)Nc1cc2nn(-c3ccccc3)nc2cc1Cl | nt | -189 | -349 | -89 | 2 | -80 | -206
COc1ccc(NC(=O)/C(Cl)=C(/Cl)S(=O)Cc2ccccc2Cl)cn1 (stereo not given) | nt | 100* | -349 | 72* | nt | 98* | -110
CC(C)Nc1ncnc2c1cnn2-c1ccc(Cl)cc1 | -57 | -202 | -422 | -95 | 3 | -184 | -446
N/C(=N\OC(=O)COc1ccc2ccccc2c1Br)c1cccnc1 | nt | -4 | -11 | nt | 0 | nt | nt
Oc1ccccc1-c1cc(-c2ccccc2)no1 | 37 | -165 | -109 | 15 | 5 | -150 | nt
CC(C)Oc1cc(F)ccc1-c1cc(C(=O)NCC2CCCCC2)[nH]n1 | -6 | nt | nt | nt | -2 | nt | nt
Cc1ccc2c(Cl)c(C(=O)NCC3CCCO3)sc2c1 (stereo not given) | nt | -159 | -125 | -45 | 5 | -46 | nt
c1ccc2c(c1)CCN(c1ncnc3c1[nH]c1ccccc13)C2 | -28 | 50* | 43* | 79* | -5 | 59* | 24
O=C(C[C@H]1CC[C@H](NC(=O)c2cccc(F)c2)[C@H](CO)O1)NCc1ccc(Oc2ccccc2)cc1 | 2 | nt | nt | nt | nt | nt | nt
C=CCSc1nnc(-c2ccc(Cl)cc2Cl)o1 | 4 | -150 | -125 | -61 | 6 | -103 | nt
CCc1sc(C(=O)N2CCc3ccccc32)cc1C | nt | -192 | -167 | -112 | 2 | -102 | nt
C[C@H]1CN([C@@H](C)CO)C(=O)c2cc(NC(=O)NC3CCCCC3)ccc2O[C@@H]1CN(C)Cc1ccc(C(F)(F)F)cc1 | -5 | nt | nt | nt | nt | nt | nt
O=C(/C=C\Nc1cccc(F)c1)c1ccc2c(c1)OCO2 | -67 | -171 | -411 | -161 | 2 | -142 | -228
Nc1c(C(=O)Nc2cccc(F)c2)nnn1-c1ccc2c(c1)OCCO2 | 5 | -155 | -362 | -103 | 4 | -144 | -487
CCCc1nc2oc3ccccc3c(=O)c2c(=O)n1-c1ccc(C)cc1 | nt | -159 | -83 | -5 | 6 | -54 | nt
Cc1ccc(NC(=O)c2cnn(-c3ccccc3)c2C)cc1C | -56 | -162 | -351 | -22 | 1 | -49 | -323
COc1cccc(-c2nc(-c3ccc(C(=O)O)cc3)no2)c1 | 8 | -21 | -351 | -136 | 5 | nt | -413
SMILES | esBAF inh | Jurkat NFkB inh | 697 NFkB inh | Gli-Sufu block | SMARCA2 activ | Jurkat NFkB conf | 697 NFkB conf
COc1cccc(S(=O)(=O)N[C@H]2CC[C@H](CCn3cc(-c4ccccn4)nn3)O[C@@H]2CO)c1 | 0 | nt | nt | nt | nt | nt | nt
CCOC(=O)c1c(C)[nH]c(C(=O)CSc2ccccc2)c1C | -20 | -202 | -330 | 8 | 4 | -124 | -351
CC(=O)c1ccc(-c2ccccc2[C@H]2[C@H]3C=CC[C@@H](C)[C@@H]3C(=O)N2Cc2ccccc2)cc1 | nt | 11 | -33 | nt | nt | nt | nt
COc1ccc(N/C=C2\CCc3ccccc3C2=O)cc1 | -64 | -197 | -290 | -84 | 5 | 14 | -9
Clc1ccc(-c2cc(-c3ccccc3)on2)cc1 | 21 | -173 | -210 | -98 | 2 | -92 | nt
CCCN1C=CC(=C2C(=O)c3ccccc3C2=O)C=C1 | -83 | 69* | 44* | 79* | -11 | 75* | 20
COc1ccccc1N(Cc1ccccc1)S(=O)(=O)c1cccc(C(=O)Nc2ccccn2)c1 | 30 | -7 | -324 | 3 | -2 | nt | -190
COc1ccc(OC)c(NC(=O)CSc2ncnc3c2cnn3-c2ccccc2Cl)c1 | -33 | 50* | 71* | 76* | nt | 65* | 50*
C[C@@H]1CN([C@H](C)CO)S(=O)(=O)c2ccc(C#CCN(C)C)cc2O[C@H]1CN(C)C | 8 | nt | nt | nt | nt | nt | nt
O=C(Nc1cnc2sccn2c1=O)c1ccc(Cl)cc1Cl | -16 | -151 | -176 | -24 | 3 | -48 | nt
COc1cccc(N/C=C/C(=O)c2ccc(C)cc2)c1 | -26 | -153 | -329 | -85 | 6 | -78 | -177
COc1ccc(C(=O)NC(=O)NC2(C(Cl)(Cl)Cl)OCCO2)cc1 | -5 | -277 | -274 | -146 | 6 | -155 | -316
COc1ccc(-n2ncc3c(N4CCC(C)CC4)ncnc32)cc1 | -32 | -198 | -325 | -47 | 1 | -99 | -402
CC(C)CNC(=O)CSc1nc2nn(-c3ccccc3)c(=O)c-2c2n1CCCCC2 | nt | -5 | 17 | 11 | -1 | nt | nt
CCSc1cc(C)nc2c(-c3ccccc3)cnn12 | nt | -153 | -264 | -65 | 4 | -100 | -269
CCC1CCCCN1CCCNC(=O)c1ccc2nc(N3CCCCC3)sc2c1 (stereo not given) | ? | -93 | -298 | -5 | 3 | nt | -310
CN(C)c1ccc(-c2nnc(-c3cccs3)o2)cc1 | nt | -161 | -238 | -142 | 3 | -115 | nt
CCC(C)c1ccc(NC(=O)c2cccs2)cc1 (stereo not given) | -24 | -187 | -381 | -127 | 6 | -137 | -294
Cc1ccc(N=Cc2sc(O)c3ccccc23)cc1 | 94* | -197 | -257 | -54 | 4 | 14 | -35
O=C(c1cc(-c2ccc(F)cc2)on1)N1CCOCC1 | 1 | -70 | -136 | -70 | 6 | nt | nt
Cc1ccc(NC(=O)/C(Cl)=C/c2ccccc2)cc1C | 27 | -155 | -161 | -103 | 3 | -116 | nt
Clc1cccc(-c2nnc(-c3ccccc3)o2)c1 | 3 | -184 | -227 | -4 | 7 | -93 | nt
